# Source: PubChem
# Coupling enz: coupling enzyme interference in Giardia aldolase counter-screen. coupling enzyme system counterscreen, AmpLite Red fluorescence. activity change, negative = inhibition, % at 58.2 µM, hits read low. 0.67% of 290,000 active; in the data active means activity change below about -30%
#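 First, compound is pin-transferred into glyceraldehyde-3-phosphate coupling-enzyme reagent at 57.5 uM final and held 10 min at RT. Next, substrate, coupling system and AmpLite Red are added. After 20 min RT, fluorescence (525/598 nm) is read.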
# ALDH1A1 inh: blocks purified human ALDH1A1 activity | P00352 | Purified ALDH1A1, NADH fluorescence, propionaldehyde substrate | Potency, µM (top dose mostly 75.3 µM), without a hit: at the highest dose activity, negative = inhibition, most hits filed as inhibitors | 7.3% of 220,000 active;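 further: potency means the concentration at half of the fitted maximal effect; plate controls were no enzyme wells and a reference inhibitor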
# RGS12 GoLoco inh: RGS12 GoLoco-Gai1 interaction inhibition; P63096; Potency, µM (titrated, usually from 61.6 µM), without a hit: at the top dose activity, negative = inhibition, hits mostly inhibitors; Gai1:RGS12 GoLoco peptide FP, rhodamine, 10 min; 0.44% of 230,000 active; AID 880; active means well fitted inhibition curve with a large enough effect, not every such curve was filed as active; inactive means no such curve, though single readings can be large or run the other way; further: potency means the concentration at half of the fitted maximal effect; nearly all actives have a fitted effect of over 30% in size
# NPSR antag: antagonists of human neuropeptide S receptor cAMP signaling; Q6W5P4; Potency, µM (doses to about 38.3 µM), for the others: top-dose activity change, negative = inhibition, usual class: inhibitors; CHO-NPSR cells, cAMP TR-FRET, antagonist mode; 1% of 220,000 active; active means well fitted curve in the direction sought with a large enough effect; inconclusive means small, poorly fitted or top-dose-only effect, or another doubt; inactive means no such curve, though single readings can be large; an effect the other way counts as inactive or inconclusive; further: potency means the concentration at half of the fitted maximal effect; nearly all actives have a fitted effect of over 50% in size
# KDM4E inh: blocks human JMJD2E demethylase activity. B2RXH2. JMJD2E catalytic domain, FDH-coupled NADH fluorescence (FDH is formaldehyde dehydrogenase). Potency, µM (series often up to 57.1 µM), for the others: at the top dose activity change, negative = inhibition, most hits filed as inhibitors. 1.6% of 230,000 active. AID 2147;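 further: potency means the concentration at half of the fitted maximal effect; 0% = wells with enzyme and -100% = buffer wells without enzyme; nearly all actives have a fitted effect of over 50% in size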
# Target sequence (B2RXH2 1-337 limits assumed): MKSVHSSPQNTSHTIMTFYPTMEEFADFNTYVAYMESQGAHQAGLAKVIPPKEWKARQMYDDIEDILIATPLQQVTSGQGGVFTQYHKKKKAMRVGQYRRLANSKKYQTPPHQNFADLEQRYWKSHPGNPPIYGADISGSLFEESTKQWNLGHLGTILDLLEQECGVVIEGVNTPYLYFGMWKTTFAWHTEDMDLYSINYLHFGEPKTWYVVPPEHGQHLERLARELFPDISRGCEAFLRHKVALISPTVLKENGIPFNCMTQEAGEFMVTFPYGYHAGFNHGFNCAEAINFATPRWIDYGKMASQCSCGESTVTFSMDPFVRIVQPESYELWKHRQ
# Sfp inh: inhibitors of Bacillus subtilis Sfp phosphopantetheinyl transferase | Potency, µM, without a hit: largest response in the series, negative = inhibition, actives largely listed as inhibitors | Q9F4F7 | 3.5% of 310,000 active | Biochemical Sfp PPTase activity, qHTS | AID 1490; active means well fitted curve in the direction sought with a large enough effect; inconclusive means small, poorly fitted or top-dose-only effect, or another doubt; inactive means no such curve, though single readings can be large; an effect the other way counts as inactive or inconclusive;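 further: the enzyme is Sfp with the accession as filed and its product quenches rhodamine fluorescence; potency means the concentration at half of the fitted maximal effect; 0% = enzyme reaction without inhibitor and -100% = no enzyme wells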
#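 After 15 min at room temperature with compound, 15 nM Sfp received 5 uM rhodamine-CoA plus 12.5 uM BHQ-2-ybbR (50 mM Hepes pH 7.6, 10 mM MgCl2). Rate came from the fluorescence difference over 30 min, ex 525/em 598 nm.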
# Numbers without * were called inactive; ? = inconclusive; nt = not tested or not shown; [ ] = dose if it differs, or a comment. Shown are actives, neighbours in structure and some others; about 8.5% of the full set was active somewhere. Unless noted, the call rests on the fitted dose curve; in most records, active means well fitted inhibition curve with a large enough effect (not every such curve was filed as active); inconclusive means small, poorly fitted or top-dose-only effect, or another doubt; inactive means no such curve, though single readings can be large or run the other way. Unless noted, on the % scale 0 is the no-effect control and ±100 the full control effect.
SMILES,Coupling enz,ALDH1A1 inh,RGS12 GoLoco inh,NPSR antag,KDM4E inh,Sfp inh
COc1ccc(NC(=S)NCc2ccco2)cc1,-1.5,-0.7%,13.3%,-1.8%[46.1 µM],5.1%,3.5%
O=C1c2ccccc2NC(c2ccc(F)cc2)N1Cc1ccccc1 (stereo not drawn),-1.9,nt,nt,nt,nt,18.8%
COc1ccc(/C=C2/SC(=O)NC2=O)cc1,9.2,-6.5%,8.1%,47.8%,-12.1%,2.6%
O=S(=O)(Nc1nccs1)c1ccc(Br)cc1,4.7,4.6%,12.3%,-7.5%,5.5%,26.7%
O=C(CN(C(=O)CNC(=O)c1ccco1)c1cccc(F)c1)NC1CCCCC1,-0.4,nt,nt,nt,nt,5.3%
CCOc1ccccc1NC(=O)C1=C(C)NC(=S)NC1c1cccs1 (stereo not drawn),-0.5,0.631µM*,4.2%,-11.6%,-2.3%,-1.2%
N#C/C(=C/c1ccc(N2CCOCC2)o1)C(=O)Nc1ccccc1,-2.9,22.4µM*,34.4%,-32.7%,-10.6%,?
Cc1ccccc1-c1cc(C(=O)Nc2sc(C(=O)OC(C)C)c(C)c2C#N)c2ccccc2n1,11.2,8.91µM*,27.0%,-18.1%[46.1 µM],?,39.8µM*
COC(=O)c1cc(N2C(=O)C3C(C2=O)C2(C)C=CC3(C)O2)ccc1Cl (stereo not drawn),6.9,0.112µM*,0.3%,?,1.8%,7.94µM*
COc1cccc(C(=O)N(Cc2ccc(N(C)C)cc2)C2CCS(=O)(=O)C2)c1 (stereo not drawn),-1.8,14.1µM*,-29.5%,-4.1%[7.67 µM],-5.4%,-9.4%
COc1ccc(CNc2ncncc2-c2ccc(N(C)C)cc2)c(OC)c1,-5.3,?,-9.4%,nt,nt,79.4µM*
S=c1[nH]nc(-c2ccco2)n1/N=C/c1ccc(Cl)cc1,5.1,22.4µM*,-3.8%,-17.5%,-26.5%,-19.6%
O=C(O)Cc1ccc(O)c(O)c1,-3.6,-2.2%,22.0%,5.9%[46.1 µM],25.1µM*,39.8µM*
CCC(=O)Nc1ccc(C=C(C(C)=O)C(C)=O)cc1,-1.5,nt,-6.7%,-24.6%,?,10.8%
CC1(C)CC(=O)C2=C(C1)N(Cc1ccco1)C(=O)C2(NC(=O)C1CCCCC1)C(F)(F)F (stereo not drawn),-4.9,-1.6%,3.6%,-20.3%[46.1 µM],2.9%,25.1µM*
O=C(CN1CCOCC1)Nc1ccc(Oc2ccc(NC(=O)CN3CCOCC3)cc2)cc1,0.8,17.8µM*,9.5%,-5.5%[46.1 µM],6.9%,13.4%
COc1cccc(-n2c(C)cc(/C=C3\C(=N)N4N=C(CC(=O)N5CCOCC5)SC4=NC3=O)c2C)c1,1.0,nt,nt,nt,nt,-5.3%
O=C1C=C(c2cccs2)C[C@H](c2ccccc2)[C@H]1n1nnc([N+](=O)[O-])n1,-23.7,7.94µM*,11.2%,2.4%[46.1 µM],?,3.5%
COc1ccc(OC)c(NC(=O)CSc2ccc(-c3ccco3)nn2)c1,nt,nt,nt,nt,nt,14.1µM*
Clc1ccc(-c2cn3nc4c(nc3n2)CCCC4)cc1,-10.4,?,20.6%,4.8%[46.1 µM],?,?
O=C(C1CC12CCCC2)N1CCC(CO)(Cc2ccccc2Cl)CC1 (stereo not drawn),2.4,?,9.2%,24.5%,-12.6%,6.5%
Cc1nc(S/C(=C\c2ccc(OCc3ccccc3Cl)cc2)C(=O)O)n[nH]1,5.3,11.8%,8.4%,-2.0%[46.1 µM],11.9%,3.8%
Cc1ccc(S(=O)(=O)CCSC(=N)N)cc1,2.5,0.112µM*,-6.7%,14.3%,5.7%,20.2%
CC1=NOC(=O)/C1=C/c1ccc(N(C)C)cc1,0.4,0.1%,nt,-27.0%[46.1 µM],1.1%,4.0%
O=C(NN=C1C2CC3CC1CC(Cl)(C3)C2)c1ccccn1,-1.0,?,0.0%,3.9%,11.4%,7.94µM*
O=C(CSc1nnnn1-c1cccnc1)Nc1ccc(OCc2ccccc2)cc1,3.6,3.98µM*,6.7%,-10.5%[46.1 µM],12.5%,8.8%
COc1ccc(Cn2c(SCC#N)nc3ccc(N4CCOCC4)cc3c2=O)cc1,-28.1,?,-2.6%,-18.8%,?,9.0%
